Results on 15 compounds are retold here after PubChem BioAssay.

For part of these data: Potency and affinity values are given separately. Calls of active or inactive are those of the source.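 How the source made its calls, unless noted: active means primary screen inhibitor hit that blocks the TRPC4 channel at some tested dose, yielding a dose curve; inactive means the rest.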

In experiment [1] the test system is TRPC4 beta (transient receptor potential cation channel C4), mouse. Description: activators of mouse TRPC4 channel, confirmation, cell-based, Fluo4 calcium, HEK293 TRPC4beta/mu-opioid, duplicates, 10 µM (AID 2426;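 active means fluorescence ratio normalized to control raised more than 50% in primary screen plus both repeat runs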). The following applies: Fluo4 calcium fluorescence, at 10 µM; stronger effect = higher value.
The test system of experiment [2] is transient receptor potential cation channel C4 beta (TRPC4), mouse. Description: activators of mouse TRPC4 channel, confirmation, cell-based, second round, Fluo4, HEK293 TRPC4beta/mu-opioid, 1 µM (AID 2461;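 active means primary screen active and over 50% activation in each of two duplicate runs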). The following applies: Fluo4 calcium fluorescence, at 1 µM; stronger effect = higher value.
For experiment [3], the system named is TRPC4 (transient receptor potential cation channel C4 beta), mouse. Description: positive allosteric modulators of mouse TRPC4, confirmation, cell-based, second round, Fluo-4, HEK293 TRPC4beta/mu-opioid, 1 µM (AID 2554;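 active means primary screen hit whose fluorescence ratio, in both repeats, exceeds the weak agonist control mean by 3 SD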). The following applies: DAMGO EC20, Fluo-4 calcium flux, at 1 µM; stronger effect = higher value.
Experiment [4] relates to TRPC4 beta (transient receptor potential cation channel C4), mouse. Description: positive allosteric modulators of mouse TRPC4, confirmation, cell-based, Fluo-4, HEK293 TRPC4beta/mu-opioid (AID 2555;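 active means primary screen hit whose calcium fluorescence ratio, in both repeats, exceeds the weak agonist control mean by 3 SD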). The following applies: DAMGO EC20, Fluo-4 calcium flux, at 10 µM; stronger effect = higher value.
Experiment [5] concerns the target Short transient receptor potential channel 4 (Mus musculus) (UniProt Q9QUQ5). Description: inhibitors of mouse TRPC4 channel, confirmation, cell-based, Fluo4, HEK293 TRPC4beta/mu-opioid (AID 2636;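 active means calcium signal cut by more than 3 SD below the full-agonist control yet still positive, in both repeats and the earlier primary screen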). To be noted: DAMGO, Fluo4 calcium flux, at 10 µM; stronger effect = higher value. On the technique in general: A change in cytosolic calcium serves as a functional read-out for many receptors and channels.

Experiment [6] has the same target. Description: inhibitors of mouse TRPC4 channel, confirmation, cell-based, second round, Fluo4, HEK293 TRPC4beta/mu-opioid, 1 µM (AID 2637;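 active means calcium signal ratio cut to more than 3 SD under the fully stimulated control mean yet still positive, in both repeats and the primary screen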). To be noted: Fluo4 calcium flux, DAMGO, at 1 µM; stronger effect = higher value.
Experiment [7] shares this target. Description: mouse TRPC4 channel activators, dose response, cell-based, HEK293 TRPC4/mu-opioid, Fluo-4 calcium (AID 434937;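 active means primary screen activator hit with a dose response curve and TRPC4 channel activation at any tested dose; inactive means no activation, no dose response, or not a primary hit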).
The target is the same in experiment [8]. Description: TRPC4 positive allosteric modulators, dose response, cell-based, HEK293 TRPC4/mu-opioid, Fluo-4 calcium, EC20 DAMGO (AID 434941;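 active means earlier screen potentiator hit that boosts the TRPC4 ion channel at some dose, with a dose response; inactive means no potentiation, no dose response, or not a prior hit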;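 further: calcium entry triggered by an EC20 dose of DAMGO at the co-expressed mu-opioid receptor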).
Experiment [9] has the same target. Description: mouse TRPC4 channel inhibitors, dose response, cell-based, HEK293 TRPC4/mu-opioid, Fluo-4 calcium (AID 434942).
Experiment [10] addresses Short transient receptor potential channel 6 (Mus musculus) (UniProt Q61143). Description: inhibition of mouse TRPC6 channel, confirmation, selectivity assay for TRPC4 inhibitor project, cell-based, HEK293, membrane potential dye, duplicate (AID 434948;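 active means active in primary screen and both duplicates, each dropping signal beyond three positive-control SD with fluorescence still positive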). To be noted: HEK293 TRPC6, membrane potential dye fluorescence, at 10 µM, stimulated with maximal-effect acetylcholine; stronger effect = higher value.

Experiment [11] has the same target. Description: activation of mouse TRPC6 channel, confirmation, selectivity assay for TRPC4 activator project, cell-based, HEK293, membrane potential dye, duplicate (AID 434950;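 active means membrane potential signal rise above negative control mean plus 3 SD in both duplicates, also active in the earlier TRPC4 screen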). To be noted: HEK293 TRPC6, membrane potential fluorescence, at 10 µM; stronger effect = higher value.
Experiment [12] shares this target. Description: TRPC6 potentiation by TRPC4 potentiator hits, confirmation, selectivity assay for TRPC4 potentiator project, HEK293 cells, membrane potential dye, duplicate (AID 434952;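 active means compound raising the membrane signal above positive-control mean plus 3 SD in both repeats, and a primary screen hit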). The following applies: HEK293 TRPC6, membrane potential dye fluorescence, at 10 µM, maximal acetylcholine added after compound; stronger effect = higher value.
Experiment [13] concerns the target Short transient receptor potential channel 4 (Mus musculus) (UniProt Q9QUQ5). Description: calcium flux activators in TRPC4/5HT1a cells, counter-screen for TRPC4 activator project, cell-based, second counter screen, HEK293 TRPC4/5HT1a, Fluo-4 (AID 434977;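 active means calcium signal rise above buffer-control mean plus 5 SD in both duplicates, and also a hit in the primary screen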). To be noted: Fluo-4 calcium flux, at 10 µM; stronger effect = higher value.
Experiment [14] can be described thus: calcium flux inhibitors in TRPC4/5HT1a cells, confirmation, counter-screen for TRPC4 inhibitor project, cell-based, second counter screen, HEK293 TRPC4/5HT1a, Fluo-4 (AID 434978;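 active means primary screen active whose calcium signal fell more than 3 SD beyond the full-serotonin control mean in both duplicate plates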;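 on outcome: serotonin given first at submaximal then at maximal dose after compound preincubation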). The following applies: Fluo-4 calcium flux, at 10 µM, serotonin added to trigger calcium flux; stronger effect = higher value.
In experiment [15] the test system is TRPC4 (mouse), co-expressed with 5HT1a in HEK293. Description: calcium flux potentiators in TRPC4/5HT1a cells, confirmation, counter-screen for TRPC4 potentiator project, cell-based, second counter screen, HEK293 TRPC4/5HT1a, Fluo-4 (AID 434979;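 active means signal rise over 3 SD above mean of control wells given weak agonist, in both repeats and first screen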). The following applies: Fluo-4 calcium flux, at 10 µM, serotonin added at its EC20 dose; stronger effect = higher value.
Experiment [16] in a line: calcium flux activation in mu-opioid HEK293 cells, confirmation, counter-screen for TRPC4 activator project, cell-based, HEK293 mu-opioid receptor line (AID 449723;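 active means hit in primary screen, with calcium signal over 5 SD above buffer well mean in both duplicates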;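 further: counter screen cells carry the mu-opioid receptor alone and lack TRPC4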). To be noted: Fluo-4 calcium fluorescence, at 10 µM; stronger effect = higher value.
The nature of experiment [17]: calcium flux enhancement in mu-opioid HEK293 cells, confirmation, counter-screen for TRPC4 allosteric potentiator project, cell-based, HEK293 mu-opioid receptor line (AID 449724;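 active means calcium signal rise more than 3 SD above the low-dose agonist control mean, in both duplicate plates and the primary screen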;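 further: HEK293 cells carrying mu-opioid receptor only with no TRPC4 channel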). To be noted: Fluo-4 calcium flux, at 10 µM, compound added before EC20 DAMGO stimulus; stronger effect = higher value.

Short transient receptor potential channel 4 (Mus musculus), sequence (Q9QUQ5 whole entry, looked up): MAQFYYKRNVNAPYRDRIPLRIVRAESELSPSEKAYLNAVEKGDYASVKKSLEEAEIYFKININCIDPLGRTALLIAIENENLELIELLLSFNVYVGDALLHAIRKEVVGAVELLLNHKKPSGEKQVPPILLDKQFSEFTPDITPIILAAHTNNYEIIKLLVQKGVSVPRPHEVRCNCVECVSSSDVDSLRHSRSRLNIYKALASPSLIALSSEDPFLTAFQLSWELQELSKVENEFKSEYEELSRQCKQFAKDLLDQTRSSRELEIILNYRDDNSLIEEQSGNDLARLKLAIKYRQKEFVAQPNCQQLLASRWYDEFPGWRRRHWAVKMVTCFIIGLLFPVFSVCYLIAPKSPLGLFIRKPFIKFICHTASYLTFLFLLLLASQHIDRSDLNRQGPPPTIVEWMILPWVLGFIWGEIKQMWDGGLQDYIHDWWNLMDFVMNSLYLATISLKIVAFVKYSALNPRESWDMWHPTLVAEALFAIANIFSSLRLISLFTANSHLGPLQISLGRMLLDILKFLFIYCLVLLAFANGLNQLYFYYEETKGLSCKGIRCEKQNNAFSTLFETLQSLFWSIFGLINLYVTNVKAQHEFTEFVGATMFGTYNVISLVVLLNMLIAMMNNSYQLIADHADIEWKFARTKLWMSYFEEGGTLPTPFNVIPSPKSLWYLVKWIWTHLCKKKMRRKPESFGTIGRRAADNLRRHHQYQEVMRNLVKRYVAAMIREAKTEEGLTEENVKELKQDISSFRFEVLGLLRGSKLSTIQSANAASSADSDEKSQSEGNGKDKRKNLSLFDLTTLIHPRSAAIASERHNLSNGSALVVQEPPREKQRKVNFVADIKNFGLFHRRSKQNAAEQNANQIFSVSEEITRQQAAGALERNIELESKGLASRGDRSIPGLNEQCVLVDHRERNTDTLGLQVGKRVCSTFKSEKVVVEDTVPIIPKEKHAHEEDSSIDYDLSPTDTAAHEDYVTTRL
Short transient receptor potential channel 6 (Mus musculus), sequence (Q61143 whole entry, looked up): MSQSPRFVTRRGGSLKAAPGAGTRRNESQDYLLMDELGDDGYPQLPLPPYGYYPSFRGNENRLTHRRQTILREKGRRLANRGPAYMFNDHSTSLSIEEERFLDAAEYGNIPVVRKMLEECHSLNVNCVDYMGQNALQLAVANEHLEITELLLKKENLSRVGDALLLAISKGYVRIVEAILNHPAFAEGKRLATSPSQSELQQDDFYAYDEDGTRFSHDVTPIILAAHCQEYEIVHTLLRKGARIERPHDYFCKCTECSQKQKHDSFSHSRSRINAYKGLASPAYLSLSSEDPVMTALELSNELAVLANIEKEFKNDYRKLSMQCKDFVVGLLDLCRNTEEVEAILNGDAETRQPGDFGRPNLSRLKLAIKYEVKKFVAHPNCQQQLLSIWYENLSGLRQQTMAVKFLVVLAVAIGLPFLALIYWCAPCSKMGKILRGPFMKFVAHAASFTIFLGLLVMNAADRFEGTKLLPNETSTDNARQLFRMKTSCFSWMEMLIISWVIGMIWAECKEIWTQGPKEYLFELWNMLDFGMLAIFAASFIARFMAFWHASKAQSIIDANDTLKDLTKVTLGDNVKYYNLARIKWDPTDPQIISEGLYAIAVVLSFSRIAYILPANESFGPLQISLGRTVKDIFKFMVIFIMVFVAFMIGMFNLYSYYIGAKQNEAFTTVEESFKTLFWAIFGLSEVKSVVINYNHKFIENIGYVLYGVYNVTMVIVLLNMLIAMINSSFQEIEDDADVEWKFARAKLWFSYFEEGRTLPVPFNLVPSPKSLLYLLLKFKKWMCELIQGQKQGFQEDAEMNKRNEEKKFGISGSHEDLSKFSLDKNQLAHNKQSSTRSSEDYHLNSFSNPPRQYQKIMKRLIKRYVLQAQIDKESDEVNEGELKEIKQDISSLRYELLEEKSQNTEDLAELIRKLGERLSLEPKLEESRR

On to `C=C(C)COc1ccc(-c2[nH]ncc2Oc2ccc(OC)cc2)c(O)c1`, for which the result in [1], in experiment [2], in experiment [3], in experiment [4], in experiment [5] and in experiment [6] was inactive. Further, the outcome in [7], in experiment [8], in experiment [9], in experiment [10], in experiment [11] and in experiment [12] was inactive. Also, the outcome in [13], in experiment [14], in [15], in [16] and in experiment [17] was inactive.

Turning to `CCOC(=O)c1c(C)oc2ccc(O)c(CN3CCCCC3)c12`, the result in experiment [1], in [2], in experiment [3], in experiment [4], in [5] and in experiment [6] was inactive. Moreover, the outcome in [7], in experiment [8], in [9], in experiment [10], in experiment [11] and in experiment [12] was inactive. For the same compound, the result in experiment [13], in experiment [14], in [15], in [16] and in experiment [17] was inactive.

As for `O=C(Nc1ccc2c(c1)OCO2)c1cnn2cccnc12`, the result in experiment [1], in experiment [2], in experiment [3], in experiment [5], in experiment [6] and in experiment [7] was inactive. Further, the outcome in experiment [8], in experiment [9], in experiment [10], in experiment [11], in experiment [12] and in experiment [13] was inactive. Further, the outcome in experiment [14], in experiment [16] and in experiment [17] was inactive. Further, the values for the potentiation in experiment [4] and in [15] were 38% (active) and 48.5% (active), respectively.

With `Cc1sc2nc(SCC(N)=O)n(C)c(=O)c2c1C`, the outcome in experiment [1], in experiment [2], in [3], in experiment [5], in experiment [6] and in experiment [7] was inactive. For the same compound, the result in [8], in experiment [9], in experiment [10], in experiment [11], in experiment [12] and in experiment [13] was inactive. In addition, the outcome in [14], in [16] and in [17] was inactive. Also, the values for the potentiation in experiment [4] and in [15] were 16% (active) and 26.5% (active), respectively.

In the case of `COc1cc(CNC2CCCCCCC2)cc(Br)c1OCC#N`, the result in experiment [1], in [2], in [3], in experiment [4], in experiment [5] and in experiment [6] was inactive. Moreover, the result in experiment [7], in experiment [8], in experiment [9], in [10], in experiment [11] and in [12] was inactive. Besides, the outcome in experiment [13], in experiment [14], in experiment [15], in [16] and in experiment [17] was inactive.

Take `O=[N+]([O-])c1cccc(CSc2nnc(Cc3ccccc3)n2-c2ccc(F)cc2)c1`: the result in experiment [1], in [2], in experiment [3], in experiment [4], in experiment [5] and in experiment [6] was inactive. Besides, the outcome in experiment [7], in experiment [8], in experiment [9], in [10], in experiment [11] and in experiment [12] was inactive. Moreover, the result in [13], in [14], in experiment [15], in experiment [16] and in experiment [17] was inactive.

For the compound `COc1ccc(OCC(=O)NC2CCCN(Cc3ccc(Cl)cc3)C2)cc1` (stereo not given), the result in [1], in experiment [2], in experiment [4], in [5], in experiment [6] and in experiment [7] was inactive. The outcome in [8], in [9], in experiment [10], in experiment [11], in [12] and in [13] was inactive. Also, the outcome in [14], in experiment [16] and in [17] was inactive. Besides, the potentiation in experiment [3] is 26% (active); in [15] it was 15.2% (active).

With `CCCCc1ccc(NC(=O)CSc2nnc(C)c(=O)n2N)cc1`, the result in [1], in experiment [2], in experiment [3], in experiment [5], in experiment [6] and in experiment [7] was inactive. The outcome in experiment [8], in experiment [9], in [10], in experiment [11], in experiment [12] and in [13] was inactive. In addition, the outcome in experiment [14], in [16] and in experiment [17] was inactive. Besides, the potentiation in experiment [4] was 14% (active); in experiment [15], 43.5% (active).

Regarding `COc1cc(CN2CCC(CO)(CCOc3ccccc3)CC2)cc(OC)c1`, the outcome in experiment [1], in [2], in experiment [3], in experiment [4], in [6] and in [7] was inactive. The outcome in experiment [8], in experiment [9], in [10], in [11], in experiment [12] and in experiment [13] was inactive. Also, the outcome in experiment [15], in experiment [16] and in experiment [17] was inactive. Besides, the inhibition (as a rule, the change of the read-out against control, counted positive when it falls) was 87% (active) in experiment [5] and 43.6% (active) in [14].

Consider `NC(=S)N/N=C1/CCSc2ccc3ccccc3c21`, for which the result in experiment [1], in experiment [2], in experiment [3], in [5], in experiment [6] and in [7] was inactive. The result in [8], in experiment [9], in experiment [10], in experiment [11], in experiment [12] and in experiment [13] was inactive. Also, the outcome in experiment [14], in [16] and in [17] was inactive. Moreover, the potentiation in [4] was 25% (active); in experiment [15], 18.7% (active).

Consider `CN(C)CCCOC(=O)c1ccc(Cl)cc1Cl`, for which the result in experiment [1], in [2], in experiment [5], in experiment [6], in experiment [7] and in experiment [8] was inactive. Moreover, the result in experiment [9], in [10], in experiment [11], in experiment [12], in experiment [13] and in [14] was inactive. Besides, the outcome in experiment [16] and in [17] was inactive. Besides, the potentiation was 16% (active) in experiment [3], 8% (active) in experiment [4] and 18.3% (active) in [15].

`C=CCOc1ccc(CN(C)Cc2nc3cc(C(F)(F)F)ccc3c(=O)[nH]2)cc1`: the outcome in experiment [1], in experiment [2], in experiment [3], in experiment [4], in experiment [5] and in experiment [6] was inactive. Besides, the result in experiment [7], in experiment [8], in [9], in experiment [10], in experiment [11] and in experiment [12] was inactive. Moreover, the result in experiment [13], in [14], in experiment [16] and in [17] was inactive. Moreover, the potentiation in experiment [15] was 10.9% (active).

Turning to `COc1cccc(OCC(=O)NC2CCCCC2)c1`, the outcome in [1], in [2], in experiment [3], in experiment [5], in experiment [6] and in experiment [7] was inactive. Also, the result in [8], in [9], in [10], in experiment [11], in experiment [12] and in [13] was inactive. The outcome in [14], in experiment [16] and in experiment [17] was inactive. The potentiation in [4] is 41% (active); in experiment [15], 26.3% (active).

Consider `CC(=O)c1nn(-c2cccc(Br)c2)cc1C(=O)c1cccc2ccccc12`, for which the result in [1], in experiment [2], in experiment [3], in experiment [4], in [5] and in experiment [6] was inactive. Besides, the outcome in [7], in [8], in experiment [9], in experiment [10], in experiment [11] and in [12] was inactive. Further, the result in experiment [13], in [14], in [15], in experiment [16] and in experiment [17] was inactive.

Turning to `Cc1ccc(/C=N/NC(=O)C2COc3ccccc3O2)s1` (stereo not given), the result in [1], in experiment [2], in experiment [3], in experiment [4], in experiment [5] and in experiment [6] was inactive. The outcome in experiment [7], in [8], in [9], in experiment [10], in experiment [11] and in [12] was inactive. Moreover, the outcome in experiment [13], in experiment [14], in experiment [16] and in experiment [17] was inactive. For the same compound, the potentiation in experiment [15] is 22.2% (active).
